Reference: PubChem BioAssay AID1159580 (chemical genetic matrix, 2015)
“And” between values parts separate entries of the source, which are not always exact repeats. Identical values can stand only once. Out of some 5,500 compounds screened, about 2,000 (36%) were called active. Inconclusive results (about 18%) are left out. No stated cut-off is given here; in the data, active means normalized growth mostly below about 0.91 (no sharp cut-off); inconclusive means no clear call, values can overlap the other calls; inactive means mostly above about 0.92. This is one part of the list.

Experiment: chemical genetic growth profiling, strain panel (AID 1159580);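 further: tested at 20 µM; growth read once vehicle control cultures reached saturation at 30 °C; 1 = growth at the plate median or of vehicle wells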
Conditions: S. cerevisiae deletion strains, growth OD
[1] = locus YHR030C, strain SLT2, stronger effect = lower value
[2] = locus YHR079C, strain IRE1, stronger effect = lower value
[3] = locus YJL095W, strain BCK1, stronger effect = lower value
[4] = locus YJR066W, strain TOR1, stronger effect = lower value
[5] = locus YLR113W, strain HOG1, stronger effect = lower value
[6] = locus YNL183C, strain NPR1, stronger effect = lower value
[7] = locus YOR231W, strain MKK1, stronger effect = lower value
[8] = locus YPL256C, strain CLN2, stronger effect = lower value

Measured: normalized growth

CC[C@H](/C=C/C(C)C1CCC2C3CCC4=CC(=O)CC[C@]4(C)C3CC[C@]12C)C(C)C (some centres not stated)
inactive: locus YBR021W, strain FUR4, stronger effect = lower value 1.01 | locus YBR229C, strain ROT2, stronger effect = lower value 1 | locus YCL029C, strain bik1, stronger effect = lower value 1.02 | locus YDL035C, strain GPR1, stronger effect = lower value 1.02 | locus YDL074C, strain BRE1, stronger effect = lower value 1.02 | locus YDL101C, strain DUN1, stronger effect = lower value 1.01 | locus YDL134C, strain PPH21, stronger effect = lower value 1.03 | locus YDL185W, strain tfp1, stronger effect = lower value 1.01 | locus YDL192W, strain arf1, stronger effect = lower value 1 | locus YDR101C, strain arx1, stronger effect = lower value 1.01 | locus YDR162C, strain NBP2, stronger effect = lower value 1.03 | locus YDR318W, strain mcm21, stronger effect = lower value 1 | locus YDR388W, stronger effect = lower value 1.01 | locus YDR502C, strain sam2, stronger effect = lower value 1.02 | locus YEL061C, strain CIN8, stronger effect = lower value 1 | locus YER110C, stronger effect = lower value 1 | locus YER155C, strain BEM2, stronger effect = lower value 1.01 | locus YER167W, strain BCK2, stronger effect = lower value 1.02 | locus YGL078C, strain dbp3, stronger effect = lower value 1.01 | locus YGL086W, strain mad1, stronger effect = lower value 0.997 | locus YGL248W, strain PDE1, stronger effect = lower value 1.02 | locus YGR078C, strain PAC10, stronger effect = lower value 1.03 | locus YGR135W, strain pre9, stronger effect = lower value 1 | locus YGR252W, strain gcn5, stronger effect = lower value 1.01 | [1] 1.01 and 1.1 | locus YHR079C, strain IRE1 (second series), stronger effect = lower value 0.991 | [2] 1.07 | locus YHR094C, strain hxt1, stronger effect = lower value 0.99 | locus YHR129C, strain ARP1, stronger effect = lower value 1.01 | locus YHR200W, strain rpn10, stronger effect = lower value 1 | locus YIL066C, strain RNR3, stronger effect = lower value 1.03 | locus YIL073C, strain SPO22, stronger effect = lower value 1.05 | locus YIL125W, strain kgd1, stronger effect = lower value 1.01 | locus YIR030C, strain dcg1, stronger effect = lower value 1 | [3] 1.02 and 1.05 | locus YJL134W, strain LCB3, stronger effect = lower value 1.01 | locus YJL168C, strain set2, stronger effect = lower value 1 | locus YJL187C, strain SWE1 (second series), stronger effect = lower value 1.02 | locus YJR043C, strain POL32, stronger effect = lower value 1.03 | [4] 0.985 | locus YJR075W, strain HOC1, stronger effect = lower value 1.02 | locus YKL009W, strain mrt4, stronger effect = lower value 1.04 | locus YKL068W, stronger effect = lower value 1.01 | locus YKL085W, strain MDH1 (second series), stronger effect = lower value 1.01 | locus YKL085W, strain MDH1, stronger effect = lower value 1.01 | locus YKL190W, strain CNB1, stronger effect = lower value 1.01 | locus YKR001C, strain vps1, stronger effect = lower value 1.02 | locus YLR039C, strain RIC1, stronger effect = lower value 1.07 | locus YLR058C, strain SHM2, stronger effect = lower value 1.01 | locus YLR102C, strain apc9, stronger effect = lower value 0.999 | [5] 1.04 | locus YLR262C, strain YPT6, stronger effect = lower value 1.06 | locus YLR268W, strain sec22, stronger effect = lower value 1.02 | locus YLR330W, strain CHS5, stronger effect = lower value 1.01 | locus YLR342W, strain FKS1 (second series), stronger effect = lower value 0.996 | locus YLR371W, strain rom2, stronger effect = lower value 1.02 | locus YLR418C, strain cdc73, stronger effect = lower value 1.01 | locus YML016C, strain PPZ1, stronger effect = lower value 1 | locus YML032C, strain rad52, stronger effect = lower value 1.01 | locus YML124C, strain tub3, stronger effect = lower value 1 | locus YMR078C, strain ctf18, stronger effect = lower value 1 | locus YMR223W, strain ubp8, stronger effect = lower value 1.01 | locus YMR263W, strain SAP30, stronger effect = lower value 1.01 | locus YMR307W, strain GAS1, stronger effect = lower value 1.04 | locus YNL067W, strain RPL9B, stronger effect = lower value 1.02 | locus YNL153C, strain GIM3, stronger effect = lower value 1.01 | [6] 0.996 | locus YNL233W, strain BNI4, stronger effect = lower value 1.02 | locus YNL250W, strain rad50, stronger effect = lower value 1 | locus YNL271C, strain bni1, stronger effect = lower value 1.01 | locus YNL298W, strain CLA4, stronger effect = lower value 1 | locus YNL307C, strain MCK1, stronger effect = lower value 1.01 | locus YNL322C, strain KRE1, stronger effect = lower value 1.02 | locus YNR052C, strain pop2, stronger effect = lower value 1.01 | locus YOL006C, strain TOP1, stronger effect = lower value 1.13 | locus YOL012C, strain htz1 1.25 | locus YOL147C, strain pex11, stronger effect = lower value 1 | locus YOR061W, strain CKA2, stronger effect = lower value 1.01 | locus YOR069W, strain VPS5, stronger effect = lower value 1.01 | locus YOR136W, strain idh2, stronger effect = lower value 1 | locus YOR144C, strain elg1, stronger effect = lower value 0.994 | locus YOR184W, strain ser1, stronger effect = lower value 0.999 | [7] 1.08 | locus YOR316C, strain cot1, stronger effect = lower value 1 | locus YPL055C, strain LGE1, stronger effect = lower value 1.04 | locus YPL241C, strain CIN2, stronger effect = lower value 1.01 | [8] 1.03 | locus YPR119W, strain clb2, stronger effect = lower value 1 | locus YPR141C, strain kar3, stronger effect = lower value 1.01 | locus YPR163C, strain tif3, stronger effect = lower value 1.01 | locus YPR167C, strain met16, stronger effect = lower value 1.03 | strain wtn01, stronger effect = lower value 0.992

CC(=O)O[C@@H]1C[C@@]2(C)C(CC[C@@H]2C(C)=O)C2CCC3=CC(=O)CC[C@]3(C)C21 (some centres not stated)
inactive: locus YAL021C, strain ccr4, stronger effect = lower value 0.996 | locus YAL026C, strain drs2, stronger effect = lower value 1.03 | locus YAL030W, strain snc1, stronger effect = lower value 1.01 | locus YBL061C, strain skt5, stronger effect = lower value 1.01 | locus YBR009C, strain hhf1, stronger effect = lower value 1.06 | locus YBR023C, strain chs3, stronger effect = lower value 1 | locus YBR171W, strain sec66, stronger effect = lower value 0.964 | locus YBR231C, strain swc5, stronger effect = lower value 1.02 | locus YBR279W, strain paf1, stronger effect = lower value 1 | locus YCL011C, strain gbp2, stronger effect = lower value 1.02 | locus YCL016C, strain dcc1, stronger effect = lower value 1.02 | locus YCL061C, strain MRC1, stronger effect = lower value 1.01 | locus YCL069W, strain vba3, stronger effect = lower value 1.02 | locus YCR088W, strain abp1, stronger effect = lower value 1.02 | locus YDL005C, strain med2, stronger effect = lower value 1.01 | locus YDL040C, strain nat1, stronger effect = lower value 1.01 | locus YDR001C, strain nth1, stronger effect = lower value 0.997 | locus YDR069C, strain doa4, stronger effect = lower value 1.02 | locus YDR137W, strain rgp1, stronger effect = lower value 0.974 | locus YDR159W, strain sac3, stronger effect = lower value 1.02 | locus YDR195W, strain ref2 1.06 | locus YDR297W, strain sur2, stronger effect = lower value 1.01 | locus YDR334W, strain swr1, stronger effect = lower value 1.03 | locus YDR335W, strain msn5, stronger effect = lower value 1 | locus YDR392W, strain spt3, stronger effect = lower value 0.863 | locus YEL003W, strain gim4, stronger effect = lower value 1.02 | locus YEL037C, strain rad23, stronger effect = lower value 1.01 | locus YEL061C, strain CIN8 (second series), stronger effect = lower value 1.02 | locus YER015W, strain faa2, stronger effect = lower value 1.01 | locus YER016W, strain bim1, stronger effect = lower value 1.02 | locus YER111C, strain swi4, stronger effect = lower value 1.01 | locus YER155C, strain BEM2 (second series), stronger effect = lower value 1.04 | locus YFR010W, strain ubp6, stronger effect = lower value 1.02 | locus YGL167C, strain pmr1, stronger effect = lower value 1.02 | locus YGL173C, strain kem1, stronger effect = lower value 1.03 | locus YGL227W, strain vid30, stronger effect = lower value 1.01 | locus YGL240W, strain doc1, stronger effect = lower value 1.04 | locus YGL253W, strain hxk2, stronger effect = lower value 1 | locus YHR013C, strain ard1, stronger effect = lower value 0.974 | locus YHR027C, strain rpn1, stronger effect = lower value 1.01 | [1] 0.967 | [2] 0.985 | locus YHR142W, strain chs7, stronger effect = lower value 0.947 | locus YJL092W, strain hpr5, stronger effect = lower value 1.01 | locus YJL095W, strain BCK1 (second series), stronger effect = lower value 1.02 | [3] 0.997 | locus YJL115W, strain asf1, stronger effect = lower value 1.01 | locus YJL129C, strain trk1, stronger effect = lower value 0.95 | locus YJL154C, strain vps35, stronger effect = lower value 1.01 | locus YJL164C, strain tpk1, stronger effect = lower value 0.985 | locus YJL166W, strain qcr8, stronger effect = lower value 1.01 | locus YJL187C, strain SWE1, stronger effect = lower value 1.01 | [4] 0.953 | locus YKL160W, strain elf1, stronger effect = lower value 0.965 | locus YKR026C, strain gcn3, stronger effect = lower value 1.01 | locus YKR091W, strain srl3, stronger effect = lower value 1.01 | locus YLL001W, strain dnm1, stronger effect = lower value 1.02 | locus YLL026W, stronger effect = lower value 1.02 | locus YLL041C, strain sdh2, stronger effect = lower value 1 | locus YLR027C, strain aat2, stronger effect = lower value 0.998 | [5] 1.02 | locus YLR221C, strain rsa3, stronger effect = lower value 0.969 | locus YLR258W, strain gsy2, stronger effect = lower value 1.04 | locus YLR262C, strain YPT6 (second series), stronger effect = lower value 0.964 | locus YLR320W, strain mms22, stronger effect = lower value 0.97 | locus YLR342W, strain FKS1, stronger effect = lower value 1.02 | locus YLR357W, strain rsc2, stronger effect = lower value 1.03 | locus YLR370C, strain arc18, stronger effect = lower value 1 | locus YLR384C, strain iki3, stronger effect = lower value 1.01 | locus YML120C, strain ndi1, stronger effect = lower value 0.981 | locus YMR058W, strain fet3, stronger effect = lower value 1.01 | locus YMR125W, strain sto1, stronger effect = lower value 1.02 | locus YMR129W, stronger effect = lower value 1.01 | locus YMR205C, strain PFK2, stronger effect = lower value 1.05 | locus YMR231W, strain pep5, stronger effect = lower value 1.02 | locus YNL071W, strain lat1, stronger effect = lower value 0.97 | [6] 0.984 | locus YNL209W, strain ssb2, stronger effect = lower value 1 | locus YNL248C, strain rpa49, stronger effect = lower value 0.953 | locus YNL322C, strain KRE1 (second series), stronger effect = lower value 1.01 | locus YNR049C, strain mso1, stronger effect = lower value 1.01 | locus YOR001W, strain rrp6, stronger effect = lower value 0.947 | locus YOR070C, strain gyp1, stronger effect = lower value 1.01 | locus YOR080W, strain dia2, stronger effect = lower value 1.01 | locus YOR083W, strain WHI5, stronger effect = lower value 0.953 | locus YOR106W, strain vam3, stronger effect = lower value 0.974 | [7] 0.979 | locus YOR265W, strain rbl2, stronger effect = lower value 1 | locus YOR270C, strain vph1, stronger effect = lower value 0.999 | locus YOR290C, strain snf2, stronger effect = lower value 0.98 | locus YPL051W, strain arl3, stronger effect = lower value 0.976 | locus YPL078C, strain atp4, stronger effect = lower value 0.97 | locus YPL106C, strain sse1, stronger effect = lower value 1.03 | locus YPL240C, strain hsp82, stronger effect = lower value 0.984 | [8] 0.973
